Rows were chosen to be rich in hits. Some 11% of all compounds tested hit in one or more screens of this group.
HEK cytotox: cytotoxic compounds in HEK 293 cells | HEK 293 viability, ATP luminescence (CellTiter-Glo), 48-72 h | Potency, µM (doses to about 115 µM), for the others: top-dose activity change, negative = cytotoxicity, actives largely listed as inhibitors | 6.6% of 94,000 active | AID 1345083; also: nearly all actives have a fitted effect of over 60% in size
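Cytotoxicity was scored by loss of ATP-coupled luminescence (CellTiter-Glo) in HEK 293 cells. Compound treatment ran 48 or 72 hr at 37 degree Celsius, 5% CO2, 95% humidity.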
hNpr1 antagonist: human Npr1 receptor antagonism; P16066; HEK293 hNpr1 GloSensor cGMP, ANP-stimulated luminescence; Potency, µM (doses to about 46.3 µM), inactives show at the top dose activity change, negative = inhibition, usual class: inhibitors; 1.6% of 76,000 active; calls by dose curve; also: nearly all actives have a fitted effect of over 60% in size
Target sequence (P16066 whole entry, looked up): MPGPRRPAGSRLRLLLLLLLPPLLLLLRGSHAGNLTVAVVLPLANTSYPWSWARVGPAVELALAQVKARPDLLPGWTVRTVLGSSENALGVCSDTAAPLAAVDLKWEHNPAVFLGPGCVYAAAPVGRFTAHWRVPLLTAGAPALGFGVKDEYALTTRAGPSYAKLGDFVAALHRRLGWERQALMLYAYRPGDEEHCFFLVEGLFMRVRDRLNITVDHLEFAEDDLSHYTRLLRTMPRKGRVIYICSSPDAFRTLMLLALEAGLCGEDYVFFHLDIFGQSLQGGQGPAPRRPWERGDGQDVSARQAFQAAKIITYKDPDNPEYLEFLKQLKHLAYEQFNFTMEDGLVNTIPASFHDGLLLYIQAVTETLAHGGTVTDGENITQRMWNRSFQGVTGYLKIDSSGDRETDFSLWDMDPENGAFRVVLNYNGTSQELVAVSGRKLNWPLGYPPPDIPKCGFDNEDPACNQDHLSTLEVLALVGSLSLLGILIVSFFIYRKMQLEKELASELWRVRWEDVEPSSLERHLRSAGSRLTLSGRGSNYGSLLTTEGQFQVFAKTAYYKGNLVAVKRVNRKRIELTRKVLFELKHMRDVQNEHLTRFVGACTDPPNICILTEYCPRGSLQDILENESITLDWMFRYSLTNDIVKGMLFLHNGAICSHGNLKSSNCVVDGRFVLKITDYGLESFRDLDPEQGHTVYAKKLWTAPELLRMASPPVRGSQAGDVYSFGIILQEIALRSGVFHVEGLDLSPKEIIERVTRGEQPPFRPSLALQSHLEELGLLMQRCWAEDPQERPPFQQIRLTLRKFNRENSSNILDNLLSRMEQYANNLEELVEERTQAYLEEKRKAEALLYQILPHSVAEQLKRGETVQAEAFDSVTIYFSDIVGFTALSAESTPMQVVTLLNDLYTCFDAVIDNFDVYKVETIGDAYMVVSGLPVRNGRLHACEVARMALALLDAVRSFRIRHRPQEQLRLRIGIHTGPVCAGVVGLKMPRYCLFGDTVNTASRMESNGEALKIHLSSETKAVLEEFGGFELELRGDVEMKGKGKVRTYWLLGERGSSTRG
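HEK293 cells stably expressing human Npr1 and cGMP GloSensor pGS-40F, loaded 2 h with 2% GloSensor reagent, given compound 30 min at room temperature. Luminescence read before and 20 min after 0.1 nM hNppA.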
NIH3T3 tox: cytotoxic compounds in NIH 3T3 cells; NIH 3T3 viability, CellTiter-Glo ATP luminescence, 48-72 h; Potency, µM (highest dose often 96.7 µM), for inactives: at the top dose activity change, negative = cytotoxicity, most hits filed as inhibitors; 4.3% of 94,000 active; also: nearly all actives have a fitted effect of over 55% in size
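Mouse fibroblast NIH 3T3 cells, 400 per well, received compound via pintool and were incubated for 48 or 72 hr prior to CellTiter-Glo ATP luminescence measurement.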
Luciferase inh: Photinus pyralis luciferase inhibition. P08659. AID 1347043. Potency, µM (top dose mostly 115 µM), usual class: inhibitors. 2.5% of 76,000 active. purified P. pyralis luciferase, luminescence, biochemical; also: nearly all actives have a fitted effect of over 65% in size
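Luminescence read by CCD imager after adding enzyme (10nM final) to wells holding compound, titrated in qHTS. Substrates 10uM each D-luciferin and ATP; buffer 50mM Tris acetate pH 7.5, 10mM Mg acetate, Tween-20, BSA.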
* hit, by the source's call; i = inactive; ? = inconclusive; nt = not tested or not shown; [ ] = another dose, or the depositor's remark. Unless noted, calls follow the shape of the dose curve; as a rule, active = well fitted curve in the direction sought with a large enough effect; inconclusive = small, poorly fitted or top-dose-only effect, or another doubt; inactive = no such curve, though single readings can be large; an effect the other way counts as inactive or inconclusive. % is scaled to controls: 0 for no effect and ±100 for the full control effect; potency is read from the fitted curve at half-maximal effect.

SMILES	HEK cytotox	hNpr1 antagonist	NIH3T3 tox	Luciferase inh
O=C1Nc2ccccc2C12CCN(CC1CC1)CC2	-6.0%[230 µM]	nt	1.0%[174 µM]	nt
COc1cc2c(cc1OCc1ccccc1)N(C(=O)c1ccncc1)CC21CCN(C)CC1	?	1.4%	-25.9%	i
CC(=O)c1cccc(NC(=O)OC[C@H]2C[C@@H]3CCN2C[C@@H]3c2cc(C3CCCC3)nc(C)n2)c1	14.1µM*	-7.7%	?	i
COc1cc2c(cc1OCc1ccncc1)NC(=O)C21CCN(Cc2ccccc2O)CC1	44.7µM*	-23.0%	?	i
COc1cc2c(cc1OCc1ccccc1)NC(=O)C21CCN(Cc2ccccn2)CC1	79.4µM*	5.3%[70.6 µM]	89.1µM*	i
Cn1nc(-c2ccc3ccccc3c2)cc1[C@H]1CN2CC[C@H]1C[C@@H]2CNC(=O)Nc1cccc(C#N)c1	?	3.8%	44.7µM*	i
CN1C(=O)CO[C@H]2CN(C3CCC3)C[C@H]21	-9.3%[287 µM]	-1.8%[122 µM]	-15.6%[230 µM]	i
Cc1nc(-c2ccccc2)cc([C@H]2CN3CC[C@H]2C[C@@H]3CNC(=O)N2CCOCC2)n1	?	4.5%[70.6 µM]	89.1µM*	i
Cc1nonc1CC(=O)N1C[C@H](O)[C@@H](N2CCC(O)CC2)C1	-35.3%	-1.0%	-14.8%	i
C=C[C@H]1CN2CC[C@H]1C[C@@H]2CNC(=O)Nc1ccc(Oc2ccccc2)cc1	100µM*	3.8%[70.6 µM]	?	i
COc1ccccc1-c1cc([C@H]2CN3CC[C@H]2C[C@@H]3CNS(=O)(=O)c2ccccc2)n(C)n1	?	0.7%	31.6µM*	i
Cc1nc(-c2ccccc2Br)cc([C@H]2CN3CC[C@H]2C[C@@H]3CNC(=O)Nc2cccc(C#N)c2)n1	22.4µM*	-4.6%	28.2µM*	i
CCOC(=O)[C@H]1CN(C(=O)/C=C/c2ccccc2)[C@]2(C)C(=O)N(CCOC(C)=O)c3ccccc3[C@H]12	-27.1%[57.5 µM]	nt	?	nt
O=C(Nc1cccc(C(F)(F)F)c1)OC[C@H]1C[C@@H]2CCN1C[C@@H]2c1cc(C2CCCC2)nc(-c2ccncc2)n1	3.98µM*	?	?	i
CC(C)CN(Cc1cccnc1)C1CN(C(=O)COc2ccc(F)cc2)C1	?	2.7%	31.6µM*	i
CC[C@H]1CN2CC[C@H]1C[C@@H]2CNS(=O)(=O)c1cccs1	-0.9%[172 µM]	0.3%[70.6 µM]	1.3%[174 µM]	i
COc1cc2c(cc1OCc1ccccc1)N([S+](=O)([O-])c1ccccc1C(F)(F)F)CC21CCN(C)CC1	20µM*	-15.0%	12.6µM*	i
Cc1cccc(NC(=O)N2[C@H]3CC[C@@H]2c2cnc(-c4ccccc4)nc2C3)c1	39.8µM*	-29.4%	?	i
Cc1ccnc(N2CC3CCC(C2)N3CC(F)(F)F)c1[N+](=O)[O-]	?	nt	-19.2%	nt
COc1cc2c(cc1Oc1ccccc1)NC(=O)C21CCN(c2ncc(C(C)C)cn2)CC1	?	6.9%	?	i
Cc1ccc2c(n1)N(C)[C@H](CO)CCN(C1COC1)C2	2.2%[230 µM]	0.4%[70.6 µM]	-3.5%[230 µM]	i
Cc1noc(C)c1CCN1CCC2(C1)C(=O)N(C)C(=O)N2C (stereo unspecified)	2.8%	nt	-11.2%	nt
Cc1cccc(NC(=O)N2[C@H]3CC[C@@H]2c2cncnc2C3)c1	0.5%	0.9%	i	i
C#C[C@H]1CN2CC[C@H]1C[C@@H]2CNC(=O)Nc1ccc(C(C)=O)cc1	?	4.0%[70.6 µM]	?	i
CC[C@H]1CN2CC[C@H]1C[C@@H]2COC(=O)Nc1ccc(C(C)(C)C)cc1	39.8µM*	6.0%[70.6 µM]	39.8µM*	?
SMILES	HEK cytotox	hNpr1 antagonist	NIH3T3 tox	Luciferase inh
COc1cc2c(cc1OCC1CC1)NC(=O)C21CCN(c2ccnc(C)n2)CC1	79.4µM*	-6.7%[70.6 µM]	?	i
CCc1cnc(N2CCC3(CC2)C(=O)Nc2cc(OCc4ccccc4)c(OC)cc23)nc1	?	-0.9%	?	i
COc1cc2c(cc1OCC1CC1)NC(=O)C21CCN(Cc2cccc(O)c2)CC1	89.1µM*	-8.9%[70.6 µM]	?	?
Cc1ccc(C)c(S(=O)(=O)N2[C@H]3CC[C@@H]2c2cnc(-c4ccccc4)nc2C3)c1	-40.7%	?	-17.3%	i
C=C[C@H]1CN2CC[C@H]1C[C@@H]2CNC(=O)Nc1ccc(OC(F)(F)F)cc1	-11.6%[172 µM]	-0.2%[70.6 µM]	?	i
COc1cc2c(cc1OCc1ccccc1)NC(=O)C21CCN(C(=O)c2cccnc2)CC1	50.1µM*	?	?	i
COc1ccc(-c2cc([C@H]3CN4CC[C@H]3C[C@@H]4CNC(=O)c3ccc(N(C)C)cc3)n(C)n2)cc1	22.4µM*	1.1%	?	i
COc1ccc(S(=O)(=O)NC[C@H]2C[C@@H]3CCN2C[C@@H]3CN2CCCCC2)cc1	112µM*	2.7%[70.6 µM]	100µM*	i
